Molecules are shown by their SMILES. The whole screen tested about 48,000 compounds, of which about 13,000 (27%) showed an effect of 50% or more. The list shows a part of the results.

Here are results for 104 compounds from ChEMBL document CHEMBL3988442, “University of Dundee, Small-Polar-MMV Screening Library” (2021).

For this assay, the system named is Wolbachia pipientis. Nature of the assay: Anti-Wolbachia Cell-Based Screen. Format: functional. Also on record: scale not given: in the data most compounds retested in dose-response had high values. The following applies: 5 µM.
For the compound `COCCN(C)C[C@@H]1CN(c2nnc(C(C)C)s2)C[C@@H]1CO`, the “Percent Effect” value is listed as 6.543%.
As to `Cc1nc(O)c2nnn(C[C@H]3CCCN3C(=O)c3ccccc3C)c2n1`, the “Percent Effect” value worked out at 143.4%.
Take `O=C1NCCN1C1CCN(CCc2cccs2)CC1`: the “Percent Effect” value was 3.932%.
Regarding `O=C(NCc1ncc[nH]1)c1c(F)cccc1I`, the “Percent Effect” value is -7.586%.
For the compound `Cc1ccc(CNC(=O)N(Cc2ccccc2F)C2CC2)cn1`, the “Percent Effect” value is reported as -4.204%.
With `O=C(NC1CC1)NC(c1cc(F)ccc1F)C1CC1` (centres undefined) the figure was -0.2014%; with `Cc1ccc(CN2CCOC3(COCCN(S(C)(=O)=O)C3)C2)s1.O=C(O)C(F)(F)F` (centres undefined), -6.803%; with `CN(C)C(=O)C1CN(c2ccncn2)CCN(C2CCOCC2)C1` (centres undefined), 126.1%.
For `CCc1nnc(CN2CCN(C(=O)c3cc4ccccc4[nH]3)CC2)o1`, the “Percent Effect” value was 0.1099%.
Turning to `COc1ccccc1OC1CCN(C(=O)c2cnc(C)cc2C)CC1`, the “Percent Effect” value is -3.522%.
With `c1ccc(CO[C@H]2CN(c3ncccn3)C[C@@]23CCCO3)cc1`, the “Percent Effect” value is on record as 124.5%.
With `Cc1nn(C)c2c(NCc3ccccc3F)nc(C3CC3)nc12`, the “Percent Effect” value was -10.39%.
Turning to `CN(CCOc1cccc(CNS(C)(=O)=O)c1)C1CCOCC1`, the “Percent Effect” value is reported as -5.968%.
In the case of `O=C(Cn1cc(-c2ccccc2)cn1)NC(C1CC1)C1CC1`, the “Percent Effect” value was 101.4%.
With `CO[C@H]1CN(C(C)C)C[C@@H]1NC(=O)c1cc(-c2ccccc2F)n[nH]1` the figure was -41.59%; with `CCC(C)Oc1cc(C(=O)Nc2nc(C)ns2)ccn1` (centres undefined), -22%.
Take `Cc1cc(CNc2cccc(C(=O)N(C)c3ccccc3)c2)no1`: the “Percent Effect” value was 2.006%.
Take `C[C@@H]1CN(C(=O)CCc2cnn(C)c2)C[C@@]1(O)C1CCC1`: the “Percent Effect” value is reported as -2.131%.
The same measure for `O=C(c1nc(Cc2c[nH]c3ccccc23)no1)N1CCCC1`: 91.24%; for `Cc1noc(C)c1CN1CC2(CCN(C(=O)c3ccoc3C)C2)CC1=O` (centres undefined): -6.391%.
Regarding `CNC(=O)NC(=O)CCN1CCOC(c2ccc(Br)cc2)C1` (centres undefined), the “Percent Effect” value is on record as 0.8414%.
For `O=C1CCCN1CCN1CCCC(c2ccn[nH]2)C1` (centres undefined), the “Percent Effect” value is on record as 1.781%.
With `CC(CCn1cccn1)Nc1ccc(-c2nccn2C)nn1` (centres undefined) the figure was -7.65%; with `CC(=O)NC[C@H]1COCc2nc3cc(S(C)(=O)=O)ccc3n21`, -22.59%.
Consider `CN(Cc1ccco1)Cc1ccccc1CNC(=O)c1cc[nH]n1`, for which the “Percent Effect” value is listed as -6.684%.
Consider `Cc1ccc(NC(=O)N2CCOC(C(N)=O)C2)cc1C(F)(F)F` (centres undefined), for which the “Percent Effect” value was found to be 103.5%.
As to `COc1ccc(C(=O)O)cc1-c1cccc2c1CCNC2`, the “Percent Effect” value was found to be 99.52%.
Turning to `COC(=O)CN(Cc1ccccc1C)C(=O)C1CCC1`, the “Percent Effect” value is 9.342%.
As to `O=C(Cc1ccco1)N1C[C@H]2CCC[C@@]2(COc2cccnc2)C1`, the “Percent Effect” value was -23.92%.
The same measure for `C1CCC(c2nc3c(c(N4CCN5CCCC5C4)n2)CCNCC3)C1` (centres undefined): -7.963%.
Regarding `COc1cccc(CNCCc2cc(F)cc3c2OCOC3)c1`, the “Percent Effect” value is reported as -0.9463%.
In the case of `CCC(=O)Nc1cccc(C(=O)NCCC2=CSC3=NCCCN23)c1`, the “Percent Effect” value turned out to be 108.7%.
Regarding `CC(=O)Nc1cccc(C(=O)Nc2cnc3n2CCCC3)c1`, the “Percent Effect” value was -12.98%.
Consider `CC(=O)N1CCC(Cc2cnc(-c3c(C)nn(C)c3C)cn2)CC1`, for which the “Percent Effect” value was 190.1%.
The same measure for `CC(CNC(=O)c1cc(-n2cccn2)ccn1)Cn1ccnc1` (centres undefined): -5.602%; for `CCn1ncc2c1C(COC)CN(Cc1nccs1)C2` (centres undefined): 93.87%.
In the case of `O=C(NC1CCCN(c2ncccn2)C1)c1cn2ccccc2n1` (centres undefined), the “Percent Effect” value is reported as -4.664%.
Consider `COCC(=O)NC[C@@]1(COc2cccnc2)C[C@@H](O)[C@@H](O)C1.Cl`, for which the “Percent Effect” value was -0.8237%.
With `Cc1nn(C)c(C)c1NC(=O)CNC(c1ccccc1)C1CCCC1` (centres undefined) the figure was -3.756%; with `Cc1cc2occ(CC(=O)N3CCC4(CCCN(C)C4=O)C3)c2cc1Cl` (centres undefined), -29.71%; with `Cc1cccc(N(CC(=O)N2CCCCC2)Cc2nc(=O)[nH][nH]2)c1`, -2.957%.
Regarding `CCC(=O)N1CCC(Oc2ccc(C(=O)NCCN(C)C)cc2Cl)CC1`, the “Percent Effect” value was 19.63%.
In the case of `COc1ccc(-c2ncc(-c3nccn3CCN(C)C)cn2)cc1`, the “Percent Effect” value was -4.545%.
For the compound `CCN(CC)CCNc1ncc(-c2cc(C)no2)c(-c2ccoc2C)n1`, the “Percent Effect” value is on record as -6.629%.
Take `COCCNC(=O)NCc1ccc(OC(C)C)c(F)c1`: the “Percent Effect” value is recorded as 2.22%.
Consider `Cn1cc(CNC2CC3(CCN(S(C)(=O)=O)CC3)c3ccccc32)cn1.O=C(O)C(F)(F)F` (centres undefined), for which the “Percent Effect” value stood at 94.6%.
Take `Cc1noc(C)c1-c1cc(CCC2CN(C(=O)C(C)C)CCO2)ncn1` (centres undefined): the “Percent Effect” value is given as 137.5%.
With `CCOC(=O)C(C)Nc1ccc(CCN2CCOCC2)cc1` (centres undefined) the figure was 97.92%.
Regarding `CN(C)S(=O)(=O)N1CC[C@]2(O)CCN(c3nc4ccccc4s3)C[C@@H]2C1`, the “Percent Effect” value was 10.05%.
`CCSc1ccccc1C(=O)N1CCC(S(=O)(=O)c2nncn2C)CC1`: the “Percent Effect” value is -2.113%.
Consider `Nc1cc(-c2cncnc2C2CCN(C(=O)c3ccccc3)C2)ccn1` (centres undefined), for which the “Percent Effect” value stood at 132.6%.
With `O=C(NCC1CCN(C(=O)c2ccoc2)CC1)c1ccccc1Br`, the “Percent Effect” value is -10.47%.
With `CC(C)=CCN1C[C@H]2CC[C@@H]1CN(CCC(=O)NCc1ccco1)C2` the figure was -7.993%; with `O=C(CN1CCOC(Cn2cccn2)C1)NC(C1CC1)C1CC1` (centres undefined), -1.772%; with `Cn1cnc2c1CCN(Cc1csc(C3CCCCC3)n1)C2`, 104.6%.
`Cc1nnc(SCCNC(=O)Cn2cnc3ccccc3c2=O)s1`: the “Percent Effect” value was -10.12%.
With `O=C(c1ccccc1N1CCOCC1)N1CCCC1Cn1cccn1` (centres undefined), the “Percent Effect” value is reported as -6.576%.
Consider `CCC(C)N1CCc2nc(N3CCCC3)nc(NC(C)C)c2C1` (centres undefined), for which the “Percent Effect” value turned out to be 120.2%.
Take `Cc1ccc([C@H]2CN(CCO)C[C@@H]2NC(=O)CN2CCCCC2=O)o1`: the “Percent Effect” value was 92.71%.
As to `COc1ccc2[nH]cc(C3CCN(CCC(N)=O)CC3)c2c1`, the “Percent Effect” value is reported as -13.9%.
`CN1CSC[C@H]1C(=O)N1CCC(CCc2ccccc2)CC1`: the “Percent Effect” value is listed as -22.77%.
With `CC(=O)NCCCSC1CCCN(c2ccccc2Cl)C1=O` (centres undefined) the figure was 1.649%; with `Cc1noc(C)c1CN(C)Cc1csc(-c2ccccc2F)n1`, 6.793%; with `O=C(C[S+]([O-])Cc1cccc(C(F)(F)F)c1)NC1CCCC1` (centres undefined), -0.5467%.
As for `COc1ccc(CN2CCN(Cc3nccn3C)C(C)C2)cc1F` (centres undefined), the “Percent Effect” value is listed as 3.11%.
`CNC(=O)N1CC[C@H]2N(C)CC[C@@]2(C(=O)Nc2ccccc2)CC1`: the “Percent Effect” value is reported as 2.294%.
As to `CCn1cc(C(=O)N2CCCC(c3noc(C)n3)C2)cn1` (centres undefined), the “Percent Effect” value was determined as 122%.
For the compound `CN(C)CCN1CCO[C@@H]2CN(C(=O)Cc3ccsc3)CC[C@@H]2C1`, the “Percent Effect” value was 102.6%.
As for `Cc1cc(C)n(CC2CCCCN2CC(=O)Nc2nnc(C)s2)n1` (centres undefined), the “Percent Effect” value is reported as -11.09%.
For `O=C(Cn1cccnc1=O)NC(Cc1ccsc1)c1nccs1` (centres undefined), the “Percent Effect” value is given as 149.8%.
`CN1CCn2c(-c3cccc(F)c3)cnc2C12CCN(CC1CC1)CC2.O=C(O)C(F)(F)F.O=C(O)C(F)(F)F.O=C(O)C(F)(F)F`: the “Percent Effect” value is recorded as -9.47%.
As for `COC(=O)c1cc(NC(=O)CCc2cscn2)ccc1C`, the “Percent Effect” value stood at -13.27%.
On to `N#Cc1cccc(N2CCC(c3nccn3Cc3cscn3)CC2)n1`, for which the “Percent Effect” value is on record as 19.37%.
In the case of `COc1ccc(C(C(=O)O)N2CCN(C3CCCC3)CC2)cc1OC` (centres undefined), the “Percent Effect” value is 20.13%.
With `COCC(NC(=O)NCc1cccc(Cl)c1)c1ccco1` (centres undefined), the “Percent Effect” value is 4.656%.
Take `CCCNC(=O)NCc1cccnc1OC`: the “Percent Effect” value was 1.177%.
For the compound `Cc1c(C(=O)N2CCCC(n3nnc4cc(F)ccc43)C2)cnn1C` (centres undefined), the “Percent Effect” value was 103.4%.
As to `CN1Cc2ccccc2CC2(CCN(Cc3nccn3C)CC2)C1=O`, the “Percent Effect” value was 94.48%.
As to `OCCOCCN1CCCC1c1cccc(Cl)c1` (centres undefined), the “Percent Effect” value was -3.053%.
Consider `Cc1cc(C(=O)N2CCCN(Cc3nccn3C)CC2)no1`, for which the “Percent Effect” value was determined as 89.63%.
Regarding `COCC(O)CNC(=O)c1coc(COc2cccc(F)c2)n1` (centres undefined), the “Percent Effect” value is listed as 3.844%.
`CCc1ccc2nc(C)cc(C(=O)NC3CCCCNC3=O)c2c1` (centres undefined): the “Percent Effect” value is given as -55.41%.
Turning to `CC(=O)N1CCN(CCNS(=O)(=O)c2cc(F)cc(F)c2)CC1`, the “Percent Effect” value is on record as 102.1%.
The same measure for `COC1CCN(S(=O)(=O)N2CC(c3ccccc3)C(C)(C)C2)CC1` (centres undefined): 17.09%; for `O=C(O)C(F)(F)F.O=C(c1c[nH]cn1)N1CCOCC2(C1)CN(c1ccccc1)C(=O)CO2` (centres undefined): 97.27%; for `O=C(Cc1cccs1)NC1(C(=O)NCC2CC2)CCCC1`: 4.522%.
Regarding `NC(=O)c1c[nH]nc1NC(=O)c1ccc(Cl)cc1`, the “Percent Effect” value was 91.07%.
For `Cc1ccc2c(c1)C1(CCN(C(N)=O)CC1)CN2CC1CC1`, the “Percent Effect” value was 104%.
The same measure for `CC(=O)Nc1ccc(CNC2CCCSC2)cc1` (centres undefined): -9.842%; for `CN(CC(N)=O)C(=O)CCCn1ccc2cc(Cl)ccc21`: -3.904%.
Regarding `CC(C)CN1CC2(CCN(C(=O)C3CNC(=O)N3)CC2)CC1=O` (centres undefined), the “Percent Effect” value was -19.59%.
For the compound `CC(NCC1CCN(CCO)CC1)c1cccc(Cl)c1` (centres undefined), the “Percent Effect” value is -3.921%.
Consider `COc1cc(CNc2ccccc2Cl)ccc1OCC(=O)O`, for which the “Percent Effect” value came to 86.61%.
With `Cc1nc2cc(O)nn2c(C)c1CCC(=O)NCCc1ccccc1`, the “Percent Effect” value was found to be 85.91%.
On to `O=C(NC1CCC1)C1CCC2(CN(C(=O)c3ccno3)C2)O1` (centres undefined), for which the “Percent Effect” value is 2.059%.
Turning to `Cc1cc(C2CCC2)nc(N2CC(n3cccn3)C2)n1`, the “Percent Effect” value turned out to be 18.14%.
With `CC1(C)Cc2c(cnn2-c2cccc(F)c2)C(NC2CCSCC2)C1` (centres undefined), the “Percent Effect” value turned out to be 7.076%.
Consider `CCc1nc(C)c(-c2nccn2CC2CCN(C3CCCC3)CC2)[nH]1`, for which the “Percent Effect” value was determined as -19.3%.
For the compound `CN(C)c1ccc(-c2cccc(-c3ccn(CCCO)n3)c2)nn1`, the “Percent Effect” value is 106.7%.
Turning to `Cc1ccc(C(=O)N2CCC3(CCCN(c4ccc(C)nn4)C3)C2)cn1` (centres undefined), the “Percent Effect” value is listed as 4.152%.
The same measure for `COCc1ccc(CN[C@H]2C[C@@H](Cc3cc(CCO)on3)C2(C)C)o1`: -18.1%.
In the case of `COc1cccc(-c2cc(-c3nc(CN4CCN(C)CC4)no3)[nH]n2)c1`, the “Percent Effect” value amounted to 0.4618%.
As to `CCOC(=O)CC(C)Nc1nc(C2CCCC2)nc2c1cnn2C` (centres undefined), the “Percent Effect” value was -2.112%.
As to `CN(CC(O)C1CC1)C(=O)c1ccc(-c2nc(C3CC3)n[nH]2)cc1` (centres undefined), the “Percent Effect” value is given as -1.161%.
